# Values joined by “and” are separate entries in the source; they are usually repeats but may differ in a detail not shown here. Equal values may be shown once. A structure can be active in one record and inactive in another. Active and inactive are the calls of the source. The calls were made as follows: active = hit-call score of the fitted dose curve at least 0.9, where 1 is the maximum; inactive = score below 0.9.
# Key:
# [1] = target: Bile acid receptor (Homo sapiens) (UniProt Q96RI1); test: ATG_IR1_CIS: Attagene CIS-FACTORIAL HepG2 Assay for human Nuclear Receptor Subfamily 1 Group H Member 4 (NR1H4), IR1 submotif (AID 2282946); conditions: IR1 reporter transcription, actives raise or lower the signal
# In short: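 HepG2 cells transiently transfected with multiplexed cis-element reporter units read endogenous transcription factor activity. After 24 h compound exposure, reporter mRNA was quantified by RT-PCR, fluorescent labelling, HpaI digestion and capillary electrophoresis; bidirectional fitting versus DMSO baseline.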
# [2] = ATG_GRE_CIS: Attagene CIS-FACTORIAL HepG2 Assay for human Glucocorticoid Response Elements (GRE) (AID 2282947); conditions: HepG2 GRE cis-reporter, Attagene multiplex mRNA; actives raise or lower the signal
# In short: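 Multiplexed cis-reporter mRNA induction, HepG2, 24 h post-dose. RT-PCR, FAM-labelled, HpaI-digested amplicons by CE. Bidirectional fit vs DMSO.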
# [3] = ATG_ISRE_CIS: Attagene CIS-FACTORIAL HepG2 Assay for human Interferon Regulatory Factor 1 (IRF1) binding to an Interferon-Stimulated Response Element (ISRE) (AID 2282948); conditions: HepG2 ISRE cis-reporter (Attagene), mRNA transcription readout; actives raise or lower the signal
# In short: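 Endogenous transcription factor activity read as reporter transcript abundance via RT-PCR and capillary electrophoresis. HepG2 cells transiently transfected, 24 h chemical exposure. Gain or loss fitted against DMSO baseline.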
# [4] = ATG_M_32_CIS: Attagene CIS-FACTORIAL HepG2 Assay for M32 Transcription Factor (Internal Marker) (AID 2282949); conditions: HepG2 Attagene cis-factorial M32 reporter, mRNA; actives raise or lower the signal;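 also: background control marker of the multiplexed CIS panel rather than a real target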
# In short: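 Transient MRTU transfection of HepG2; 24 h compound treatment; TriZol RNA, oligo(dT) RT, reporter PCR, 6-FAM primer extension, HpaI cut, CE. Gain/loss of signal vs DMSO.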
# [5] = ATG_M_06_CIS: Attagene CIS-FACTORIAL HepG2 Assay for M06 Transcription Factor (Internal Marker) (AID 2282950); conditions: HepG2 Attagene CIS-FACTORIAL M06 internal marker reporter; actives raise or lower the signal
# In short: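 Read-out is fluorescence of labelled reporter cDNA fragments resolved by capillary electrophoresis after RT-PCR. Cells: HepG2 carrying transfected cis-promoter reporter units, treated 24 h. Gain or loss of signal fitted relative to DMSO.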
# [6] = target: Hypoxia-inducible factor 1-alpha (Homo sapiens) (UniProt Q16665); test: ATG_HIF1a_CIS: Attagene CIS-FACTORIAL HepG2 Assay for human Hypoxia Inducible Factor 1 (HIF1A) (AID 2282951); conditions: HepG2 Attagene cis-factorial HIF1a reporter transcription; actives raise or lower the signal
# In short: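 HepG2, transient cis-reporter library, 24 h dosing. RNA → RT (oligo dT) → PCR → 6-FAM primer extension → HpaI → CE. Bidirectional curve fit vs DMSO.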
# [7] = target: Hepatocyte nuclear factor 6 (Homo sapiens) (UniProt Q9UBC0); test: ATG_HNF6_CIS: Attagene CIS-FACTORIAL HepG2 Assay for human Hepatocyte Nuclear Factor 6 (HNF6) (AID 2282952); conditions: HepG2 Attagene cis-factorial HNF6 reporter transcription; actives raise or lower the signal
# In short: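 Twenty-four-hour chemical treatment of reporter-transfected HepG2 cells precedes RNA isolation, DNase-treated reverse transcription and PCR of reporter sequences. Labelled fragments are sized by capillary electrophoresis and fitted bidirectionally versus DMSO.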
# [8] = ATG_MRE_CIS: Attagene CIS-FACTORIAL HepG2 Assay for human Metal Responsive Element (MRE) (AID 2282954); conditions: HepG2 MRE cis-reporter transcription, Attagene multiplex; actives raise or lower the signal
# In short: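 Multiplexed cis-reporter assay in human HepG2 liver cells, 24 h incubation with test chemical. Reporter transcripts measured by RT-PCR and capillary electrophoresis; values from bidirectional curve fitting versus DMSO.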
# [9] = target: Heat shock factor protein 1 (Homo sapiens) (UniProt Q00613); test: ATG_HSE_CIS: Attagene CIS-FACTORIAL HepG2 Assay for human Heat Shock Transcription Factor 1 (HSE) (AID 2282953); conditions: HepG2 HSE cis-reporter, Attagene RNA transcription; actives raise or lower the signal
# In short: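 HepG2, transient MRTU transfection, cis-promoter reporters (endogenous TF activity). 24 h compound. RNA → oligo(dT) RT → PCR → 6-FAM primer extension → HpaI cut → CE. Bidirectional fit vs DMSO.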
# [10] = ATG_PBREM_CIS: Attagene CIS-FACTORIAL HepG2 Assay for human Phenobarbital-responsive Enhancer Module (PBREM) (AID 2282955); conditions: HepG2 PBREM cis-reporter, Attagene multiplexed transcription; actives raise or lower the signal
# In short: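 HepG2, transient MRTU transfection, 24 h dosing; RNA → oligo(dT) RT → PCR → 6-FAM extension → HpaI → CE. Bidirectional fit vs DMSO.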
# Hepatocyte nuclear factor 6 (Homo sapiens), sequence (Q9UBC0 whole entry, looked up, the tested form may be a part): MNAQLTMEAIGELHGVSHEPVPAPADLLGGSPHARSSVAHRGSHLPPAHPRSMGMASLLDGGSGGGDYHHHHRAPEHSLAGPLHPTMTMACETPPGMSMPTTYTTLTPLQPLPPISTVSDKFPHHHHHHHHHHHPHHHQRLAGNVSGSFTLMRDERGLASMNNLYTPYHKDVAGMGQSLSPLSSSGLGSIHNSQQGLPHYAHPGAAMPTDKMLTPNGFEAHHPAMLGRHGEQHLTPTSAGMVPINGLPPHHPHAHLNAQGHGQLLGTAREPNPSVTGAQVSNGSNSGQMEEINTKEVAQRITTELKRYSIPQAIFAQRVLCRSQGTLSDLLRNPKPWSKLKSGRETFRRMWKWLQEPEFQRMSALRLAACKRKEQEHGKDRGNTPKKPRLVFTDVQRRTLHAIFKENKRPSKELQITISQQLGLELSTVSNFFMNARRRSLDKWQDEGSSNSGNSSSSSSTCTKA
# Bile acid receptor (Homo sapiens), sequence (Q96RI1 whole entry, looked up): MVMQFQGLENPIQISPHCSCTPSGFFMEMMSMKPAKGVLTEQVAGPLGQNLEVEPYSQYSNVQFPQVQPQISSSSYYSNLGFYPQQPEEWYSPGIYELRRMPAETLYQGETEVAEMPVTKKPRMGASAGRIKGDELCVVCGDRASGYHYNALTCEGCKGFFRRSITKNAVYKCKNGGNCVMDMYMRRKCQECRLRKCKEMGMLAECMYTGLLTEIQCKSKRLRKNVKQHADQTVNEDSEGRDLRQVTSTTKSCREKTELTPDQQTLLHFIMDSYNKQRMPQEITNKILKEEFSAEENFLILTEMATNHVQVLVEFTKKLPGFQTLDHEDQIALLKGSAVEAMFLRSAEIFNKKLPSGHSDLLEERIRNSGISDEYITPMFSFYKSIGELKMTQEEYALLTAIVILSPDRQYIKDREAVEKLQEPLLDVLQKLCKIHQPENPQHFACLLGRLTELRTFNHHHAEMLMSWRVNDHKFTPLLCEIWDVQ
# Hypoxia-inducible factor 1-alpha (Homo sapiens), sequence (Q16665 whole entry, looked up): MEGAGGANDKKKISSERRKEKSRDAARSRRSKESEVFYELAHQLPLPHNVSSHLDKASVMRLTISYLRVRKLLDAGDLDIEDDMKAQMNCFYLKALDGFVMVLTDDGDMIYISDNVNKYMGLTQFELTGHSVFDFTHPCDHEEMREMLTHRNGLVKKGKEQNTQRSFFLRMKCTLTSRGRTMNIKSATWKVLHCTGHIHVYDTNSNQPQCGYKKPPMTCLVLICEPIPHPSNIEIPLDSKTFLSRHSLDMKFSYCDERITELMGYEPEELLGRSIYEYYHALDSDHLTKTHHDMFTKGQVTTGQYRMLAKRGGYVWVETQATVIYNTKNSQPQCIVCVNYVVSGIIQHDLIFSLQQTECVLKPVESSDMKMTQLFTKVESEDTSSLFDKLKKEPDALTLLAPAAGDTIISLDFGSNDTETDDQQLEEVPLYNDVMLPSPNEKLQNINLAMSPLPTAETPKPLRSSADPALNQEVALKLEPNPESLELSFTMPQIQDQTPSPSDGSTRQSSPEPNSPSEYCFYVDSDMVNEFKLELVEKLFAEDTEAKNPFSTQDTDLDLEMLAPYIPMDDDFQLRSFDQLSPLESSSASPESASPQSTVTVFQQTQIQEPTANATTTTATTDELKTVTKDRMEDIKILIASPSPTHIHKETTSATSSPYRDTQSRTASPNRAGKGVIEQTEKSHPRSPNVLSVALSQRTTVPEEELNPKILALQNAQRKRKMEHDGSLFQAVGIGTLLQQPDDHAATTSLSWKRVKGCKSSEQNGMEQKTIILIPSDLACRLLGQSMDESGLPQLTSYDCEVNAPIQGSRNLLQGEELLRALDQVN
# Heat shock factor protein 1 (Homo sapiens), sequence (Q00613 whole entry, looked up): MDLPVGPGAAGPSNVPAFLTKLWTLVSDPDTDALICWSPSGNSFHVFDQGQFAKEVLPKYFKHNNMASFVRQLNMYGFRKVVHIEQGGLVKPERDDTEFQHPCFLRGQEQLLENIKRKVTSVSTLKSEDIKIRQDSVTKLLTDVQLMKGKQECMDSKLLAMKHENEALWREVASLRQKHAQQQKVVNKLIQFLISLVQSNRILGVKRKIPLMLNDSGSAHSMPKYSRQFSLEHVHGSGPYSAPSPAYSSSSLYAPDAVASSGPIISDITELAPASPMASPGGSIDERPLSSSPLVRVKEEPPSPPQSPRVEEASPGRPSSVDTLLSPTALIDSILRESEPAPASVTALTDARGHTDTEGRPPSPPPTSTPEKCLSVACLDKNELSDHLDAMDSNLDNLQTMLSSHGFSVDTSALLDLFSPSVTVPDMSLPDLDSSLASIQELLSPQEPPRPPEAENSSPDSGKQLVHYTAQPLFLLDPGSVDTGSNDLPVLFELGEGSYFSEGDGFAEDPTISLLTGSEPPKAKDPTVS
SMILES,outcome [1],outcome [2],AC50 [3],outcome [4],outcome [5],outcome [6],outcome [7],outcome [8],outcome [3],outcome [9],AC50 [1],AC50 [2],AC50 [8],outcome [10],AC50 [6],AC50 [10],AC50 [7]
c1ccc(-c2ccccc2)cc1,inactive,inactive,110 µM (active),inactive,inactive,inactive,inactive,inactive,–,–,–,–,–,–,–,–,–
N#Cc1ccc(N(CC(N)=O)CC(F)(F)F)cc1C(F)(F)F,inactive,–,–,inactive,inactive,inactive,–,inactive,inactive,inactive,–,–,–,–,–,–,–
CCCCCCCCCC[N+](C)(C)CCCCCCCCCC,–,–,24.9 µM (active),inactive,inactive,inactive,–,–,–,–,5.11 µM (active),8.55 µM (active),4.45 µM (active),inactive,–,–,–
ClC(Cl)=C(c1ccc(Cl)cc1)c1ccc(Cl)cc1,inactive,inactive,100 µM (active),inactive,inactive,inactive,–,inactive,inactive,–,21.5 µM (active) and 27.7 µM (active) and 184 µM (active),–,156 µM (active),inactive,169 µM (active),–,–
NS(=O)(=O)C(F)(F)C(F)(F)C(F)(F)C(F)(F)C(F)(F)C(F)(F)C(F)(F)C(F)(F)F,inactive,inactive,91.1 µM (active) and 35.8 µM (active),inactive,inactive,inactive,–,–,inactive,–,9.66 µM (active),–,52.2 µM (active) and 39.2 µM (active) and 50 µM (active),inactive,8.26 µM (active),46.7 µM (active) and 33.8 µM (active),–
Oc1c(Cl)c(Cl)c(Cl)c(Cl)c1Cl,inactive,inactive,78.7 µM (active) and 51 µM (active),inactive,inactive,inactive,–,–,inactive,–,–,–,50 µM (active) and 40.9 µM (active) and 78.8 µM (active),inactive,3.43 µM (active) and 20.6 µM (active),18.1 µM (active) and 7.11 µM (active),–
c1cc2ccc3cccc4ccc(c1)c2c34,inactive,inactive,–,inactive,inactive,inactive,–,inactive,inactive,–,–,–,–,inactive,–,–,–
Cc1cccc([N+](=O)[O-])c1,inactive,inactive,–,inactive,inactive,–,–,inactive,inactive,–,–,–,–,–,181 µM (active),–,–
CCCCCCCCOC(=O)c1ccccc1C(=O)OCCCCCCCC,inactive,–,–,inactive,inactive,–,inactive,inactive,inactive,inactive,–,–,–,inactive,40.1 µM (active),–,–
Cc1cc2c3c(c1)C(c1ccccc1)=N[C@@H](NC(=O)c1ccncc1)C(=O)N3CC2,inactive,–,102 µM (active),inactive,inactive,–,inactive,–,–,inactive,–,–,77.1 µM (active),–,72.4 µM (active),3.47 µM (active),–
CC(c1ccc(O)cc1)(c1ccc(O)cc1)c1ccc(O)cc1,–,inactive,16.1 µM (active),inactive,inactive,–,–,–,–,–,11.1 µM (active),–,13.5 µM (active),inactive,13.8 µM (active),–,18.6 µM (active)
CN(C)c1nc(=O)n(C2CCCCC2)c(=O)n1C,inactive,–,–,inactive,inactive,inactive,–,inactive,inactive,inactive,–,–,–,inactive,–,–,–
C[C@]12CCC(=O)C=C1CC[C@@H]1[C@@H]2CC[C@]2(C)C(=O)CC[C@@H]12,inactive,–,–,inactive,inactive,–,–,inactive,inactive,–,–,–,–,inactive,–,–,–
OCC(O)CO,inactive,inactive,–,inactive,inactive,inactive,–,inactive,inactive,inactive,–,–,–,–,–,–,–
Oc1ccc(Cl)cc1Cl,inactive,inactive,–,inactive,inactive,inactive,inactive,inactive,inactive,–,–,–,–,inactive,–,–,–
O=S(=O)(O)C(F)(F)C(F)(F)C(F)(F)C(F)(F)C(F)(F)C(F)(F)F,inactive,inactive,–,inactive,inactive,inactive,inactive,inactive,inactive,inactive,–,–,–,inactive,–,–,–

# Reference: PubChem BioAssay (EPA / NIEHS)
